The values below come from PubChem BioAssay (NCATS).

Each structure is given as a SMILES string. Several values for one entry are separate records, joined by “and”; a condition that tells them apart may be missing. Equal values may be shown once. Results filed as inconclusive are left out. Activity calls are given as the source filed them. Unless noted, the rule behind the calls is not given here.

The nature of assay [1]: qHTS Assay for Identifying Gametocytocidal Compounds (AID 743244; active = well fitted curve in the direction sought with a large enough effect; an effect the other way counts as inactive or inconclusive;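 note: % is set by controls: 0 for no effect and ±100 for the full control effect; actives lower the fluorescent signal which means gametocytes are killed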). The settings on record: P. falciparum 3D7 stage III-V gametocytes, alamarBlue, 72 h; max response: stronger effect = lower value. In outline:
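Stage III–V gametocytes of P. falciparum 3D7 were seeded at 20,000 cells/well onto pre-dispensed compounds. After 72 h, 37 °C, 5% CO2, alamarBlue was added for another 24 h.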

Assay [2] is described as follows: qHTS profiling for inhibitors of Plasmodium falciparum (3D7) proliferation (AID 743322).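 Note: infected erythrocytes exposed to compound for 72 h before lysis; 100% = DMSO vehicle wells and 0% = 0.29 µM artemisinin.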 The note with it: P. falciparum 3D7 proliferation; at 28.7 µM (top of the series) unless noted. In outline:
(§1)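 Parasite DNA was quantified by SYBR Green I fluorescence (ex 485, em 535 nm) after overnight lysis in saponin/Triton buffer at room temperature. Cultures at 0.3% parasitemia and 2.5% hematocrit were first exposed to compound for 72 h at 37 C; signals were normalised to artemisinin (0.29 uM) and vehicle wells.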

The nature of assay [3]: qHTS profiling for inhibitors of Plasmodium falciparum (DD2) proliferation (AID 743323). The settings on record: lower = more inhibition; at 28.7 µM (top of the series) unless noted. In outline:
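1536-well qHTS; infected RBCs 0.3% parasitemia/2.5% Hct final; cpd 72 h 37 C 5% CO2; lysis buffer + SYBR Green I, o/n RT dark; FI 485/535; norm. to 0.29 uM artemisinin and DMSO, plate-stack corrected.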

Assay [4] can be described thus: qHTS profiling for inhibitors of Plasmodium falciparum (HB3) proliferation (AID 743324; active = well fitted curve in the direction sought with a large enough effect; an effect the other way counts as inactive or inconclusive;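 note: 100% = DMSO vehicle wells and 0% = artemisinin-treated control wells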). The settings on record: Plasmodium falciparum HB3 blood-stage proliferation; at 28.7 µM (top of the series) unless noted. An outline of the steps:
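SYBR Green fluorescence (485 ex/535 em) of lysed cultures, incubated overnight at room temperature in the dark, quantifies parasite DNA. Infected erythrocytes at 0.3% parasitemia and 2.5% hematocrit were exposed 72 h; values normalized to DMSO and 0.29 uM artemisinin controls.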

The nature of assay [5]: qHTS profiling of the MIPE4 collection as inhibitors of Plasmodium falciparum (3D7) proliferation (AID 743344).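 Note: scaled between DMSO vehicle wells and 0.29 µM artemisinin as full inhibition.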 The settings on record: P. falciparum 3D7 in erythrocytes, SYBR Green DNA fluorescence, 72 h; at 28.5 µM (top of the series) unless noted. In outline: as §1
Assay [6] can be described thus: qHTS profiling of the MIPE4 collection as inhibitors of Plasmodium falciparum (DD2) proliferation (AID 743345). The note with it: P. falciparum Dd2 in erythrocytes, SYBR Green DNA, 72 h; at 28.5 µM (top of the series) unless noted. In outline:
as §1

Assay [7] can be described thus: qHTS profiling of the MIPE4 collection as inhibitors of Plasmodium falciparum (DD2) proliferation (Rep 2) (AID 743346). The note with it: P. falciparum Dd2 in erythrocytes, SYBR Green DNA, 72 h; at 28.5 µM (top of the series) unless noted. An outline of the steps: as §1
A short description of assay [8]: qHTS profiling of the MIPE4 collection as inhibitors of Plasmodium falciparum (HB3) proliferation (AID 743347).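 Note: plate controls were DMSO vehicle wells for no effect and artemisinin wells for full effect.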 The settings on record: P. falciparum HB3 in erythrocytes, SYBR Green DNA, 72 h; at 28.5 µM (top of the series) unless noted. In outline:
as §1

Assay [9] in a line: Cell Proliferation Assay Versus the ED40515 IL2 Independent ATL cell lines (AID 1053194; calls by dose curve). The note with it: ED40515 IL2-independent ATL cells. In outline: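 CellTiter-Glo luminescence, read after 15 min at RT, gave viability of IL-2-free ED40515 cells (1000/well, RPMI plus 5% FBS) following 48 h drug exposure at 37C. Control wells held DMSO or 9.2 uM bortezomib.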
Assay [10] can be described thus: High-throughput drug toxicity screening in the BPDCN cell line Gen2.2 (AID 1224824).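 Note: cells exposed to compounds for 48 h before reading.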 The note with it: Gen2.2 BPDCN cells; at 45.8 µM (top of the series) unless noted. In outline: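 Gen2.2 cells (500/well) in phenol red-free RPMI with 10% FBS were exposed to compounds for 48 h at 37 °C, 5% CO2. Viability was read by CellTiter-Glo luminescence and normalized to DMSO (100%) and 9.2 uM bortezomib (0%).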

The nature of assay [11]: High-throughput drug toxicity screening in the BPDCN cell line Cal-1 (AID 1224825). The note with it: Cal-1 BPDCN cell viability, qHTS; at 45.8 µM (top of the series) unless noted. In outline: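 CellTiter-Glo luminescence after 48 h compound exposure; percent activity scaled with DMSO as 100% and bortezomib (9.2 uM final) as 0%. Cal-1 cells seeded at 500/well in RPMI, 10% FBS, no phenol red.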

Assay [12] in a line: qHTS assay for measurement of the activity of small molecule inhibitors on Zika virus induced Caspase-3 activity in human iPSC derived neural progenitor cells (hNPCs) (AID 1224857; active = well fitted curve in the direction sought with a large enough effect; an effect the other way counts as inactive or inconclusive; note: % of control where 0% means no effect; nearly all actives have a fitted effect of over 65% in size). An outline of the steps: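 Values are percent inhibition of virus-induced caspase-3/7 signal, scaled between uninfected cells and ZIKV-infected cells. Infection used 2 FFU/cell for 6 h after 1 h compound exposure.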

Assay [13] can be described thus: qHTS assay for measurement of the activity of small molecule inhibitors on Zika virus induced Caspase-3 activity in human astrocytoma cells (AID 1224859; active = well fitted curve in the direction sought with a large enough effect; an effect the other way counts as inactive or inconclusive;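 note: plate controls were ZIKV-infected untreated cells for no effect and uninfected cells for full effect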). An outline of the steps: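 Compound added 1 h pre-infection; ZIKV 2 FFU/cell on SNB-19 cells, 6 h, 37 C/5% CO2. Caspase-Glo 3/7 luminescence; values as % inhibition of ZIKV-induced caspase activity.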
Assay [14] in a line: qHTS Screen of the MIPE 4.0 Collection Against Ewings Sarcoma (RDES) (AID 1259252; active = well fitted curve in the direction sought with a large enough effect; an effect the other way counts as inactive or inconclusive; note: nearly all actives have a fitted effect of over 35% in size; note: potency is the fitted concentration of half-maximal effect). An outline of the steps: (§2)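 Viability screen: 48 h incubation at 37C, 95% humidity, 5% CO2 with serially titrated compound, followed by CellTiter-Glo readout.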
Assay [15] is described as follows: qHTS Screen of the MIPE 4.0 Collection Against Ewings Sarcoma (TC71) (AID 1259253; active = well fitted curve in the direction sought with a large enough effect; an effect the other way counts as inactive or inconclusive; note: potency is the fitted concentration of half-maximal effect; nearly all actives have a fitted effect of over 40% in size). In outline: as §2
The nature of assay [16]: qHTS Screen of the MIPE 4.0 Collection Against Ewings Sarcoma (EW8) (AID 1259255; active = well fitted curve in the direction sought with a large enough effect; an effect the other way counts as inactive or inconclusive; note: nearly all actives have a fitted effect of over 35% in size; note: potency is the fitted concentration of half-maximal effect;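 for viability: 100% = DMSO-treated cells and 0% = medium-only wells without cells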). An outline of the steps:
as §2

With `CCc1ccc(CCOc2ccc(CC3SC(=O)NC3=O)cc2)nc1` (stereo not drawn), the max response in assay [1] was 40% (inactive) and -8.95% (inactive). The same compound gave a remaining parasite growth % (stronger effect = lower value) in assay [2] of 92%. In addition, the activity, percent of control in assay [3] was 103%. Also, the remaining proliferation (% of control), lower = more inhibition in [4] stood at 66.4%. This compound came in with a parasite growth, % of DMSO control in assay [5] of 89.3%. The same compound registered a parasite growth remaining, % of DMSO control (lower = more inhibition) in assay [6] of 90.1%. For the same compound, in assay [7], the parasite growth, % of control (lower = inhibition) is 79.4%. The compound also registered a growth, % of control in assay [8] of 63.3%. Further, the figures for the Potency in [9], in [14] and in assay [15] were 23.5 µM (active), 0.0148 µM (active) and 0.296 µM (active), respectively. Also, the cell viability, % of control (lower = more cytotoxic) in assay [10] turned out to be 142%. The compound also returned a viability (% of control) in assay [11] of 100%. In addition, the Potency entry in assay [12], in [13] and in assay [16] was “inactive” in each case.
For the compound `COc1ccccc1-c1cccc(-c2c(O)c3cc(C#N)c(Cl)cc3[nH]c2=O)c1`, in assay [1], the max response is 99.8% (inactive). In assay [2], this compound displayed a remaining parasite growth % (stronger effect = lower value) of 97.4%. Further, the activity, percent of control in [3] was 76%. Besides, in assay [4], the remaining proliferation (% of control), lower = more inhibition turned out to be 74.9%. The same compound returned a parasite growth, % of DMSO control in [5] of 37.5% [at 57.5 µM]. In assay [7], this compound returned a parasite growth, % of control (lower = inhibition) of 32.5% [at 57.5 µM]. In [8], this compound yielded a growth, % of control of 14.1% [at 57.5 µM]. Besides, the Potency was 16.6 µM (active) in assay [9] and 30.3 µM (active) in [16]. The cell viability, % of control (lower = more cytotoxic) in assay [10] stood at 52.6% [at 92.2 µM]. Moreover, in assay [11], the viability (% of control) was determined as 99.8% [at 92.2 µM]. Besides, the Potency result in [12], in [13] and in [14] was “inactive” each time.
In the case of `CNC(=O)c1ccc(C)c(-n2c(C)cc(OCc3ccc(F)cc3F)c(Br)c2=O)c1`, the max response in assay [1] is 32.9% (inactive). The remaining parasite growth % (stronger effect = lower value) in [2] amounted to 91.9%. For the same compound, the activity, percent of control in [3] stood at 80.8%. For the same compound, the remaining proliferation (% of control), lower = more inhibition in [4] is 52.2%. In [5], this compound yielded a parasite growth, % of DMSO control of 42%. This compound also gave a parasite growth remaining, % of DMSO control (lower = more inhibition) in assay [6] of 84.9%. In [7], this compound registered a parasite growth, % of control (lower = inhibition) of 50.9%. The same compound returned a growth, % of control in assay [8] of 93.8%. In [9], the Potency is 26.4 µM (active). Besides, the cell viability, % of control (lower = more cytotoxic) in assay [10] was 140%. Moreover, the viability (% of control) in assay [11] is 94.3%. The Potency result in assay [12] and in assay [13] was “inactive” in each case.
